A selection: hits, their analogues and other compounds. The true share with any hit is near 3.6%.
DUSP3 inh: inhibitors of human VHR1 phosphatase (DUSP3); P51452; recombinant VHR phosphatase, pNPP absorbance; inhibition, % at 13.3 µM; hit rate 0.52% among 290,000; in the data active means inhibition above about 50%
Target sequence (P51452 whole entry, looked up): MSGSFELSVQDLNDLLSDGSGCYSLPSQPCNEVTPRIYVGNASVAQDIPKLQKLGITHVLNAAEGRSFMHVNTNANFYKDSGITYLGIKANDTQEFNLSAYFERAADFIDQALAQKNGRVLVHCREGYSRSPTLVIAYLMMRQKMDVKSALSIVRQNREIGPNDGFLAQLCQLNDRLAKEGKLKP
Mtb betalactam: beta-lactam sensitization of Mtb H37Rv; M. tuberculosis H37Rv growth with meropenem, percent inhibition; inhibition, % at 25 µM; hit rate 0.27% among 330,000; AID 434955; call rule not given here;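 further: growth measured after seven days incubation then overnight dye step; 0% = bacteria only wells and 100% = bacteria with antibiotic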
FBA Mtb inh: inhibitors of M. tuberculosis fructose-bisphosphate aldolase; hit rate 2.3% among 360,000; P9WQA3; inhibition, % at 1 µM; purified M. tuberculosis FBA, fluorescence read-out;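 further: 0% = vehicle and 100% = reference inhibitor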
Target sequence (P9WQA3 whole entry, looked up): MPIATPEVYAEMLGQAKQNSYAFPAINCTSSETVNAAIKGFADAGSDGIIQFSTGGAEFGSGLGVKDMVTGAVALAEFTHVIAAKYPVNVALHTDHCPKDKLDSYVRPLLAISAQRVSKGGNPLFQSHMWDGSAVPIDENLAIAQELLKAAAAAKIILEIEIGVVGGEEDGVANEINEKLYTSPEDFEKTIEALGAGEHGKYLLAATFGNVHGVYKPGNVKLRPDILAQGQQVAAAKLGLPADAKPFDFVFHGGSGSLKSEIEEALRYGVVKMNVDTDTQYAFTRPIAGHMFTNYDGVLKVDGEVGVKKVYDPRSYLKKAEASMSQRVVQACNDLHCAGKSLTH
Mtb hypoxia rep: reduces hypoxia-regulated biosensor signal in M. tuberculosis. M. tuberculosis hypoxia-regulated fluorescent reporter, fluorescence. fluorescence inhibition, % (concentration not given with the values). hit rate 0.1% among 300,000. AID 1159583; in the data active means fluorescence inhibition mostly above about 23%, no sharp cut-off; inactive means mostly below about 17%
GDH-TPI counter-1: counter-screen for M. tuberculosis FBA inhibitors: GDH-TPI coupled enzymes | AID 588335 | GDH-TPI coupled enzyme counterscreen, NADH absorbance | hit rate 1.2% among 360,000 | inhibition, % at 4.8 µM; in the data active means inhibition above about 30%;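 further: 0% = DMSO wells and 100% = wells lacking the enzyme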
Mtb FBA inh conf: Mtb FBA inhibition, confirmed | shares compounds with FBA Mtb inh | purified M. tuberculosis FBA, fluorescence read-out | AID 651616 | hit rate 78% among 5,600 | inhibition, % at 1 µM;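 further: 0% = vehicle wells and 100% = reference inhibitor wells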
GDH-TPI counter-2: counter-screen for M. tuberculosis FBA inhibitors: GDH-TPI coupled enzyme inhibition; shares compounds with FBA Mtb inh; GDH-TPI coupled enzyme counterscreen, fluorescence; inhibition, % at 1 µM; hit rate 81% among 5,600; AID 652141; in the data active means inhibition above about 10%
The depositor's hits bear a star; nt = no result shown; + = active, no number. Unless noted, no stated cut-off is given here; in the data, active means inhibition above about 27%; inactive means the rest.

SMILES	DUSP3 inh	Mtb betalactam	FBA Mtb inh	Mtb hypoxia rep	GDH-TPI counter-1	Mtb FBA inh conf	GDH-TPI counter-2
CN1CC2C3C(=O)N(Cc4ccccc4)C(=O)C3[C@](Cc3ccccc3)(C1=O)N2C(=O)c1ccc(C(F)(F)F)cc1 (stereo not given in full)	nt	nt	nt	-2.7	nt	nt	nt
O=c1ccc2cc3c4c(c2o1)CCCN4CCC3	19.8	2.2	54.4*	-2.8	0.0	62.1*	59.7*
CCOC(=O)NN=C1CC(C)CC(C)(C)C1 (stereo not given)	nt	nt	nt	7.9	nt	nt	nt
COc1cccc(-c2nn(C)c3sc(C(=O)NCc4ccccn4)cc23)c1	14.5	-8.7	80.1*	nt	20.0	-0.1	-2.1
Cn1c(=N)c(S(=O)(=O)c2ccccc2)cc2c(=O)n3ccccc3nc21	20.7	-15.2	60.3*	nt	-1.1	71.2*	53.6*
CN1CCN(c2ccc(CNC(=O)C3(C)Cc4c(-c5ccc6c(c5)OCO6)ccnc4O3)cc2)CC1 (stereo not given)	nt	nt	32.6*	nt	-12.8	121.2*	102.5*
COc1ccc(N(C(C)C(=O)NN=Cc2ccc(OC(C)C)cc2)S(C)(=O)=O)cc1 (stereo not given)	nt	nt	nt	4.2	nt	nt	nt
CC(=O)Nc1cc(-c2ccccc2F)cn2c(-c3ccccc3)cnc12	nt	nt	4.6	nt	-3.6	nt	nt
CCN(CC)CCN1C(=O)c2ccccc2NC1c1ccc(N(C)C)cc1 (stereo not given)	10.5	-4.8	13.2	nt	0.0	nt	nt
NC(=O)CSC1=Nc2ccccc2C2=NC(c3ccccc3)C(=O)N12 (stereo not given)	18.4	-5.5	28.0*	-2.3	10.5	50.9*	43.0*
CCC(C)NC(=O)c1c(N)n(N=Cc2cccnc2)c2nc3ccccc3nc12 (stereo not given)	nt	nt	nt	-13.9	nt	nt	nt
Cc1cccn2cc(-c3cccc(NC(=O)c4cccs4)c3)nc12	23.4	75.0	0.4	-6.3	5.7	nt	nt
COC(=O)Nc1nncs1	21.3	-4.0	49.5*	7.5	11.6	145.2*	129.9*
COCCN1C(=O)NC(c2cccc(C(F)(F)F)c2)C(C(C)=O)C1C (stereo not given)	nt	nt	nt	13.1	nt	nt	nt
NC(=O)N/N=C/c1cn(CC(=O)Nc2ccc(F)cc2)c2ccccc12	12.5	99.2	-3.3	nt	1.5	nt	nt
Nc1ccc(Cl)c(-c2nc3ncccc3o2)c1	30.7	-16.8	0.5	-2.2	12.4	nt	nt
CCc1cc(=O)oc2cc(C)cc(OCC(=O)NCCN3CCOCC3)c12	7.3	7.3	60.7*	10.0	10.3	51.6*	65.9*
Cc1nc2ccc(-c3nc4cc(N)ccc4o3)cc2[nH]1	-3.7	-0.7	12.4	10.9	21.4	nt	nt
Brc1cccc(C=NNc2nn[nH]n2)c1	nt	nt	nt	9.0	nt	nt	nt
C=CCOC(=O)C1=CC(c2cn(C(C)=O)c3ccccc23)CC(OCCCCO)O1 (stereo not given)	nt	nt	nt	8.3	nt	nt	nt
S=c1[nH]c(-c2ccccc2)cn1/N=C/c1ccncc1	17.6	-6.7	34.8*	nt	4.3	49.1*	42.0*
O=C(Nc1ccc(N2CCOCC2)cc1)C1CCCN(S(=O)(=O)c2ccccc2)C1 (stereo not given)	25.4	-10.5	0.5	14.8	13.4	nt	nt
Cc1ccc(S(=O)(=O)N(C)C)cc1NC(=S)Nc1cccc2ccccc12	3.5	-3.4	33.8*	nt	-2.7	+	194.2*
C/C(C=NNC(=O)NC1CCCCC1)=C\c1ccccc1	nt	nt	nt	8.8	nt	nt	nt
CCOc1ccc2nc(N3CCOCC3)nc(C)c2c1	-15.0	-2.5	50.6*	nt	15.4	130.9*	108.9*
SMILES	DUSP3 inh	Mtb betalactam	FBA Mtb inh	Mtb hypoxia rep	GDH-TPI counter-1	Mtb FBA inh conf	GDH-TPI counter-2
CCN1C(=O)C2C(c3ccc(C)cc3)N3C(=O)N(c4ccc(C)cc4)C(=O)[C@@]3(C)C2C1=O (stereo not given in full)	nt	nt	nt	4.8	nt	nt	nt
COc1ccc(/C=C2\Oc3cc(OCC(=O)N4CCC[C@H]4C(=O)O)ccc3C2=O)c(OC)c1	12.5	-2.9	-1.5	nt	-2.9	nt	nt
O=C(NN=Cc1cc(Br)c(O)c(Br)c1O)c1ccc2c(c1)OCCO2	nt	nt	nt	8.4	nt	nt	nt
CCOc1ccc2nc(NCCCNS(=O)(=O)c3ccccc3)c(C#N)cc2c1	-23.4	6.2	36.6*	-4.3	3.4	98.4*	64.1*
COCCCNC(=S)NCCCNc1nc2cc(C)cc(C)c2cc1C#N	18.6	47.5	47.3*	3.1	0.0	6.1	-7.1
CC1CN(C(C)CO)C(=O)c2cccc(NC(=O)c3cnccn3)c2OC1CN(C)S(=O)(=O)c1ccc(F)cc1 (stereo not given)	nt	nt	nt	6.0	nt	nt	nt
CCOC(=O)c1cc(C(O)(C(F)(F)F)C(F)(F)F)c(N=CN(C)C)o1	nt	nt	nt	3.7	nt	nt	nt
NC(CO)c1cn(C(Cc2cc3ccccc3[nH]2)C(=O)N2CCNCC2)nn1 (stereo not given)	nt	nt	nt	18.5	nt	nt	nt
CCOC(=O)c1c(C)n(-c2ccc(F)cc2)c2ccc(O)cc12	nt	-6.7	35.0*	8.1	-2.8	43.7*	24.4*
CC(=O)N1CCc2c(sc(NC(=O)C3CCCN3S(=O)(=O)c3cccs3)c2C#N)C1 (stereo not given)	nt	-5.2	32.9*	0.7	7.9	48.4*	35.2*
COc1ccc(-c2ccc3nnc(SCC(N)=O)n3n2)cc1	22.7	-6.4	29.1*	12.8	19.0	85.3*	60.5*
Cc1cc(Cl)cc2c(N=Nc3ccccc3C(=O)O)c(O)[nH]c12	-20.2	13.1	0.9	-0.2	8.8	nt	nt
C/C(=N\NC(=O)c1ccccc1OCCOc1ccccc1)c1ccccc1F	nt	nt	3.1	nt	-1.1	nt	nt
CCOC(=O)c1cnn2c(C(F)(F)F)cc(-c3ccco3)nc12	8.4	-6.8	52.5*	nt	21.4	+	159.6*
COc1ccc(-c2cc3ccc(OC)cc3cn2)cc1	nt	8.4	46.5*	19.9	0.9	0.1	-2.9
Cc1cc(-c2ccccc2)cc(-c2ccccc2)[n+]1CCc1ccccc1	nt	-15.5	9.4	20.0	3.5	nt	nt
CCCCCCSc1cc(-c2nc3ccc(C)cn3c2NCc2ccccc2)ccc1OC	nt	5.5	28.5*	4.2	10.9	188.5*	135.6*
CC1(C)Cc2nc(N3CCCC3)c(C#N)cc2CO1	11.5	-0.4	110.5*	9.5	6.9	66.0*	50.1*
COc1ccc(C2CC(=O)C=C(c3cccc(F)c3OC)C2)cc1 (stereo not given)	nt	nt	nt	1.0	nt	nt	nt
CC(=NNc1ccc(C(F)(F)F)cn1)c1ccc(S(=O)(=O)NCc2ccco2)cc1	nt	nt	nt	1.6	nt	nt	nt
COc1ccccc1-c1sc2cc3c(cc2c1C#Cc1cncn1C)OCO3	nt	97.5	47.5*	13.4	10.0	88.4*	61.0*
Cc1ccc(C=NNC(=O)c2nnn(-c3nonc3N)c2CNc2ccccc2)cc1	nt	nt	nt	5.6	nt	nt	nt
COc1ccc(C=NNC(=O)C[n+]2ccccc2)c(OC)c1	nt	nt	nt	7.0	nt	nt	nt
N#Cc1nc(-c2ccco2)oc1NCc1ccccc1Cl	-7.7	-7.9	35.4*	-4.0	18.6	88.7*	79.2*
C=CCc1ccc(O)c(-c2cc(CC=C)ccc2O)c1	-28.9	-6.4	33.7*	nt	10.8	86.3*	63.1*
